# Many of the other results were omitted from the sample, so the strongest signals are more common in it than they were.
# Assays:
# Assay in all cases: glycan array binding signal (z-score within array); higher = stronger binding
# Conditions in all cases: glycan notation: IUPAC condensed, linker removed
# [1] = target: Fuc(a1-2)Gal(b1-3)GlcNAc(b1-2)Man(a1-3)[Fuc(a1-2)Gal(b1-3)GlcNAc(b1-2)Man(a1-6)]Man(b1-4)GlcNAc(b1-4)[Fuc(a1-6)]GlcNAc
# Outline: (§1)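 Arrays were curated from the Consortium for Functional Glycomics database, 3228 in total, and kept only where the protein sequence was available. Binding is expressed as a within-array Z-score. This score was averaged across arrays of the same protein sequence at different concentrations or buffers and across linkers, and negative values can be read as non-binding.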
# [2] = target: Fuc(a1-2)Gal(b1-3)GlcNAc(b1-3)Gal(b1-4)Glc
# Outline: as §1
# [3] = target: Fuc(a1-2)Gal(b1-4)GlcNAc(b1-2)Man(a1-3)[Fuc(a1-2)Gal(b1-4)GlcNAc(b1-2)Man(a1-6)]Man(b1-4)GlcNAc(b1-4)[Fuc(a1-6)]GlcNAc
# Outline: as §1
# [4] = target: Fuc(a1-2)Gal(b1-4)[Fuc(a1-3)]GlcNAc(b1-3)Gal(b1-4)[Fuc(a1-3)]GlcNAc(b1-3)Gal(b1-4)[Fuc(a1-3)]GlcNAc
# Outline: as §1
# [5] = target: Fuc(a1-2)[Gal(a1-3)]Gal(b1-3)GlcNAc(b1-2)Man(a1-3)[Fuc(a1-2)[Gal(a1-3)]Gal(b1-3)GlcNAc(b1-2)Man(a1-6)]Man(b1-4)GlcNAc(b1-4)[Fuc(a1-6)]GlcNAc
# Outline: as §1
# [6] = target: Fuc(a1-2)[Gal(a1-3)]Gal(b1-4)GlcNAc
# Outline: as §1
# [7] = target: Fuc(a1-2)[Gal(a1-3)]Gal(b1-4)GlcNAc(b1-3)[Fuc(a1-2)[Gal(a1-3)]Gal(b1-4)GlcNAc(b1-6)]GalNAc
# Outline: as §1
# [8] = target: Fuc(a1-2)[Gal(a1-3)]Gal(b1-4)GlcNAc(b1-6)GalNAc
# Outline: as §1
# [9] = target: Fuc(a1-2)[GalNAc(a1-3)]Gal(b1-3)GalNAc(b1-3)Gal(a1-4)Gal(b1-4)Glc
# Outline: as §1
# [10] = target: Fuc(a1-2)[GalNAc(a1-3)]Gal(b1-4)GlcNAc(b1-3)GalNAc
# Outline: as §1
# [11] = target: Fuc(a1-3)[Gal(b1-4)]GlcNAc(b1-3)Gal(b1-4)[Fuc(a1-3)]GlcNAc(b1-3)Gal(b1-4)[Fuc(a1-3)]GlcNAc
# Outline: as §1
# [12] = target: Fuc(a1-3)[Gal3S(b1-4)]GlcNAc6S
# Outline: as §1
# [13] = target: Fuc(b1-3)GlcNAc
# Outline: as §1
# [14] = target: Gal(a1-3)Gal(b1-3)GlcNAc(b1-2)Man
# Outline: as §1
# [15] = target: Gal(a1-3)Gal(b1-3)GlcNAc(b1-2)Man(a1-3)[Gal(a1-3)Gal(b1-3)GlcNAc(b1-2)Man(a1-6)]Man(b1-4)GlcNAc(b1-4)GlcNAc
# Outline: as §1
# [16] = target: Gal(b1-3)GlcNAc(b1-2)Man
# Outline: as §1
# [17] = target: Gal(b1-3)GlcNAc(b1-2)[Gal(b1-3)GlcNAc(b1-6)]Man(a1-6)[Gal(b1-3)GlcNAc(b1-2)Man(a1-3)]Man(b1-4)GlcNAc(b1-4)GlcNAc
# Outline: as §1
# [18] = target: Gal(b1-3)GlcNAc(b1-3)Gal(b1-4)[Fuc(a1-3)]GlcNAc
# Outline: as §1
# [19] = target: Gal(b1-3)GlcNAc(b1-3)GalNAc
# Outline: as §1
# [20] = target: Gal(b1-4)GlcNAc(b1-2)Man
# Outline: as §1
# [21] = target: Gal(b1-4)GlcNAc(b1-2)Man(a1-3)[Gal(b1-4)GlcNAc(b1-2)Man(a1-6)][GlcNAc(b1-4)]Man(b1-4)GlcNAc(b1-4)[Fuc(a1-6)]GlcNAc
# Outline: as §1
# [22] = target: Gal(b1-4)GlcNAc(b1-2)[Gal(b1-4)GlcNAc(b1-6)]Man(a1-6)[GlcNAc(b1-4)][Gal(b1-4)GlcNAc(b1-2)Man(a1-3)]Man(b1-4)GlcNAc(b1-4)GlcNAc
# Outline: as §1
# [23] = target: Gal(b1-4)GlcNAc(b1-3)Gal(b1-4)Glc
# Outline: as §1
# [24] = target: Gal(b1-4)GlcNAc(b1-3)Gal(b1-4)GlcNAc(b1-2)[Gal(b1-4)GlcNAc(b1-3)Gal(b1-4)GlcNAc(b1-6)]Man(a1-6)[Gal(b1-4)GlcNAc(b1-3)Gal(b1-4)GlcNAc(b1-2)Man(a1-3)]Man(b1-4)GlcNAc(b1-4)GlcNAc
# Outline: as §1
# [25] = target: Gal(b1-4)GlcNAc(b1-3)Gal(b1-4)GlcNAc(b1-3)Gal(b1-4)GlcNAc(b1-2)Man(a1-3)[Gal(b1-4)GlcNAc(b1-3)Gal(b1-4)GlcNAc(b1-3)Gal(b1-4)GlcNAc(b1-2)Man(a1-6)]Man(b1-4)GlcNAc(b1-4)[Fuc(a1-6)]GlcNAc
# Outline: as §1
# [26] = target: Gal(b1-4)GlcNAc(b1-3)Gal(b1-4)GlcNAc(b1-3)Gal(b1-4)GlcNAc(b1-3)Gal(b1-4)GlcNAc(b1-2)[Gal(b1-4)GlcNAc(b1-3)Gal(b1-4)GlcNAc(b1-3)Gal(b1-4)GlcNAc(b1-3)Gal(b1-4)GlcNAc(b1-6)]Man(a1-6)[Gal(b1-4)GlcNAc(b1-3)Gal(b1-4)GlcNAc(b1-3)Gal(b1-4)GlcNAc(b1-3)Gal(b1-4)GlcNAc(b1-2)Man(a1-3)]Man(b1-4)GlcNAc(b1-4)[Fuc(a1-6)]GlcNAc
# Outline: as §1
# [27] = target: Gal(b1-4)GlcNAc(b1-3)Gal(b1-4)GlcNAc(b1-3)Gal(b1-4)GlcNAc(b1-3)Gal(b1-4)GlcNAc(b1-3)Gal(b1-4)GlcNAc(b1-2)Man(a1-3)[Gal(b1-4)GlcNAc(b1-3)Gal(b1-4)GlcNAc(b1-3)Gal(b1-4)GlcNAc(b1-3)Gal(b1-4)GlcNAc(b1-3)Gal(b1-4)GlcNAc(b1-2)Man(a1-6)]Man(b1-4)GlcNAc(b1-4)[Fuc(a1-6)]GlcNAc
# Outline: as §1
binder,measurement,setting,value
Aap lectin (Staphylococcus epidermidis) (protein) VNLNYSSPFMSLLSMPADSSSNNTKNTIDIPPTTVKGRDNYDFYGRVDIESNPTDLNATNLTRYNYGQPPGTTTAGAVQFKNQVSFDKDFDFNIRVANNRQSNTTGADGWGFMFSKKDGDDFLKNGGILREKGTPSAAGFRIDTGYYNNDPLDKIQKQAGQGYRGYGTFVKNDSQGNTSKVGSGTPSTDFLNYADNTTNDLDGKFHGQKLNNVNLKYNASNQTFTATYAGKTWTATLSELGLSPTDSYNFLVTSS,glycan array binding signal (z-score),[1],2.87
same,glycan array binding signal (z-score),[2],-0.68
same,glycan array binding signal (z-score),[3],-0.829
same,glycan array binding signal (z-score),[4],-0.534
same,glycan array binding signal (z-score),[5],3.02
same,glycan array binding signal (z-score),[6],3.04
same,glycan array binding signal (z-score),[7],2.98
same,glycan array binding signal (z-score),[8],-0.267
same,glycan array binding signal (z-score),[9],-0.573
same,glycan array binding signal (z-score),[10],0.8
same,glycan array binding signal (z-score),[11],0.476
same,glycan array binding signal (z-score),[12],-0.816
same,glycan array binding signal (z-score),[13],0.487
same,glycan array binding signal (z-score),[14],2.18
same,glycan array binding signal (z-score),[15],2.88
same,glycan array binding signal (z-score),[16],3.17
same,glycan array binding signal (z-score),[17],-0.728
same,glycan array binding signal (z-score),[18],-0.351
same,glycan array binding signal (z-score),[19],0.183
same,glycan array binding signal (z-score),[20],3
same,glycan array binding signal (z-score),[21],0.361
same,glycan array binding signal (z-score),[22],-0.475
same,glycan array binding signal (z-score),[23],0.463
same,glycan array binding signal (z-score),[24],-0.781
same,glycan array binding signal (z-score),[25],2.92
same,glycan array binding signal (z-score),[26],0.345
same,glycan array binding signal (z-score),[27],0.727
